Hits are enriched below; roughly 2.6% of the tested compounds scored in any of these assays.
Cruzain inh Det – cruzain (T. cruzi) inhibition with detergent; Potency, µM, for the others: max response, negative = inhibition, usual class: inhibitors; 0.43% of 200,000 active; P25779; purified cruzain, Z-FR-AMC fluorescence, 0.01% Triton;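 further: plate controls were neutral wells for no effect and buffer without enzyme for full effect; nearly all actives have a fitted effect of over 40% in size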
Target sequence (P25779 123-467 limits assumed): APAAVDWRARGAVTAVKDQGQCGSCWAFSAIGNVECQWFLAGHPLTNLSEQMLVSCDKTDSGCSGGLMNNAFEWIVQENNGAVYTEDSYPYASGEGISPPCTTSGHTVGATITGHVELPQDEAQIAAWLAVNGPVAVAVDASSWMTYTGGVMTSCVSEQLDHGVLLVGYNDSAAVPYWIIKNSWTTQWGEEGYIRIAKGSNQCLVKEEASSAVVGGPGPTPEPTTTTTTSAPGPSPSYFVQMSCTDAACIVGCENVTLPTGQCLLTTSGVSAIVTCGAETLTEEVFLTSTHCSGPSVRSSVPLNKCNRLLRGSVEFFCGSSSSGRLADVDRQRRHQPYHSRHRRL
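Purified cruzain (1.5 nM final) was preincubated with compounds for 15 min at room temperature in 100 mM sodium acetate pH 5.5, 5 mM DTT, 0.01% Triton X-100. Reaction started with 2 uM Z-FR-AMC; AMC fluorescence change over 60 s gave activity.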
Cruzain inh noDet – cruzain (T. cruzi) inhibition without detergent | 2.3% of 200,000 active | Potency, µM, inactives show max response, negative = inhibition, hits mostly inhibitors | purified cruzain, Z-FR-AMC fluorescence, no detergent;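 further: plate controls were enzyme without inhibitor for no effect and buffer without enzyme for full effect; nearly all actives have a fitted effect of over 40% in size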
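Purified cruzain at 1.5 nM, pre-incubated 15 min with compound at room temperature in 100 mM sodium acetate pH 5.5, 5 mM DTT, 0.00005% Triton X-100. Reaction started with 2 uM Z-FR-AMC; AMC fluorescence increase over 60 s gives rate.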
Active calls of the source: *. The call rests on the fitted dose curve; in most records, active means well fitted curve in the direction sought with a large enough effect; inconclusive means small, poorly fitted or top-dose-only effect, or another doubt; inactive means no such curve, though single readings can be large; an effect the other way counts as inactive or inconclusive. Potency means the concentration at half of the fitted maximal effect.

How did COc1ccc(-c2nn(-c3ccccc3)cc2/C=C2/SC(=S)N(Cc3ccco3)C2=O)c(C)c1 do in these assays?
Cruzain inh Det: 0.5%; Cruzain inh noDet: 3.16µM*

How did O=C(NC(NCc1ccccn1)(C(F)(F)F)C(F)(F)F)c1ccco1 do in these assays?
Cruzain inh Det: 6.3%; Cruzain inh noDet: 5.7%

How did O=C(Nc1ccccc1)O/N=C/c1ccccc1Cl do in these assays?
Cruzain inh Det: 5.1%; Cruzain inh noDet: 8.1%

How did O=C(Nc1nc2ccc(F)cc2s1)c1cccc(S(=O)(=O)N2CCc3ccccc32)c1 do in these assays?
Cruzain inh Det: -1.2%; Cruzain inh noDet: 7.94µM*

How did CC(=O)C1=C(C)NC(SCC(=O)c2ccc(Cl)cc2Cl)=C(C#N)C1c1ccco1 (stereo unspecified) do in these assays?
Cruzain inh Det: -10.5%; Cruzain inh noDet: 31.6µM*

What do the screens show for `Cc1cc(C)c2c(c1)-c1c(ssc1=S)C(C)(C)N2C(=O)CN1C(=O)c2ccccc2C1=O`?
Cruzain inh Det: -7.4%; Cruzain inh noDet: inconclusive

What do the screens show for `CCOC(=O)c1c(NC(=O)COC(=O)Cn2cnc3ccccc32)sc(C)c1C`?
Cruzain inh Det: 2.7%; Cruzain inh noDet: -2.6%

What do the screens show for `Nc1ccc(-c2nc3ccc(N)cc3o2)cc1`?
Cruzain inh Det: 20µM*; Cruzain inh noDet: 15.8µM*

What do the screens show for `COc1cc(-c2noc(-c3ccc(N(C)C)c([N+](=O)[O-])c3)n2)cc(OC)c1OC`?
Cruzain inh Det: -6.7%; Cruzain inh noDet: 25.1µM*

How did O=C1CCCN1c1ccc(Br)cc1 do in these assays?
Cruzain inh Det: 6.0%; Cruzain inh noDet: -10.9%

Results for COc1ccc(N2CCN(C(=O)C3=NNC(=O)CC3)CC2)cc1 ?
Cruzain inh Det: -2.2%; Cruzain inh noDet: -4.6%

How did Cc1ccc(S(=O)(=O)CC(=O)Nc2sc3c(c2C#N)CCCCC3)cc1 do in these assays?
Cruzain inh Det: -3.0%; Cruzain inh noDet: -10.1%

How did COc1cc(/C=N/NC(=O)COc2ccccc2C)ccc1OC(=O)c1cccs1 do in these assays?
Cruzain inh Det: 0.3%; Cruzain inh noDet: -12.6%

How did O=S(=O)(c1ccc(Cl)c(Cl)c1)N1CCc2nc3ccccc3n2CC1 do in these assays?
Cruzain inh Det: -6.5%; Cruzain inh noDet: 10µM*

What do the screens show for `Cc1[nH]nc(-c2ccc(OCc3cnn(-c4ccccc4)c3)cc2O)c1Oc1ccccc1F`?
Cruzain inh Det: 1.9%; Cruzain inh noDet: 20µM*

How did O=C(Oc1oc(-c2ccco2)nc1C=Nc1ccccc1)c1ccoc1 do in these assays?
Cruzain inh Det: 22.4µM*; Cruzain inh noDet: inconclusive

Results for Cc1ccc(N(CC(=O)N/N=C/c2ccc(OC3CSC3)cc2)S(=O)(=O)c2ccccc2)cc1 ?
Cruzain inh Det: -0.8%; Cruzain inh noDet: inconclusive

What do the screens show for `Cc1cc(-c2ccc(N3CCOCC3)cc2)nc2ccccc12`?
Cruzain inh Det: -16.6%; Cruzain inh noDet: 2.6%

Results for C/C=C/C(=O)OCC(=O)Nc1nc2ccc(C)cc2s1 ?
Cruzain inh Det: 0.2%; Cruzain inh noDet: 20µM*

How did Cc1ccc(Cl)cc1NC(=O)COC(=O)c1ccc(COc2ccc3c(C)cc(=O)oc3c2)cc1 do in these assays?
Cruzain inh Det: -1.4%; Cruzain inh noDet: 7.94µM*

Results for CC(N)=NCCC[C@H](N)C(=O)O ?
Cruzain inh Det: -1.1%; Cruzain inh noDet: 4.4%

How did COc1ccc(NC(=O)CSc2c3c(nc4ccccc24)CCCC3)c(OC)c1 do in these assays?
Cruzain inh Det: -9.3%; Cruzain inh noDet: 12.3%

What do the screens show for `CCN(C(=O)CSc1nc2ccccc2nc1Cc1ccccc1OC)c1ccccc1`?
Cruzain inh Det: -2.0%; Cruzain inh noDet: -13.5%

How did CC1CCCCN1C(=O)N[C@@H](Cc1ccccc1)C(=O)O (stereo partly specified) do in these assays?
Cruzain inh Det: 8.6%; Cruzain inh noDet: 11.0%

What do the screens show for `c1ccc(C2Nc3ccccc3-c3nc4ccccc4n32)cc1` (stereo unspecified)?
Cruzain inh Det: -1.4%; Cruzain inh noDet: inconclusive

What do the screens show for `COc1ccc(-n2c(CNc3ccc(C)cc3)nnc2SCC(=O)Nc2nc(-c3ccccc3)cs2)cc1`?
Cruzain inh Det: 2.2%; Cruzain inh noDet: 6.31µM*

What do the screens show for `COc1ccc(Cl)cc1Nc1nc(-c2sc(NC(=O)C(C)(C)C)nc2C)cs1`?
Cruzain inh Det: 1.9%; Cruzain inh noDet: -24.4%

How did Cc1c(Cl)cccc1-n1ncc(C(=O)Nc2ccc(Br)cc2F)c1C1CCNCC1 do in these assays?
Cruzain inh Det: -11.7%; Cruzain inh noDet: -11.9%

How did CCCOc1ccc(-c2nn(-c3ccccc3)cc2/C=C2\SC(=S)N(C3CCS(=O)(=O)C3)C2=O)cc1 (stereo unspecified) do in these assays?
Cruzain inh Det: 1.8%; Cruzain inh noDet: 3.98µM*

Results for N#Cc1nc(-c2ccco2)oc1N1CCN(c2cccc(Cl)c2)CC1 ?
Cruzain inh Det: -21.7%; Cruzain inh noDet: inconclusive

What do the screens show for `CN1CCN(c2ccc(Cl)cc2NC(=O)c2ccc(S(=O)(=O)N(C)C)cc2)CC1`?
Cruzain inh Det: 5.1%; Cruzain inh noDet: -0.8%

What do the screens show for `NS(=O)(=O)c1ccc(CCNC(=O)C2COc3ccccc3C2)cc1` (stereo unspecified)?
Cruzain inh Det: -0.2%; Cruzain inh noDet: 4.8%

How did CSc1ccc(C2c3[nH]c4ccccc4c3CCN2C(=O)CCC2CCCC2)cc1 (stereo unspecified) do in these assays?
Cruzain inh Det: 2.2%; Cruzain inh noDet: 10µM*

Screens from PubChem.
